In all, about 300,000 compounds went through this assay and about 37,000 (12%) were called active. The sample holds actives, similar compounds and a random draw of the others, so the mix is not that of the screen. Cut-off read from the data, not from the text of the source: active = max response mostly above about 13% (no sharp cut-off); inactive = mostly below about 14%.
assay: Cycloheximide Counterscreen for Small Molecule Inhibitors of Shiga Toxin; conditions: cell reporter, cycloheximide protein synthesis inhibition counterscreen; hits give high values; note: read at 38.3 µM for the half of the compounds with a filed dose; 0% is about no effect

SMILES	max response
O=C(Nc1ccc(Cl)c(Cl)c1)N1CC=C(c2ccccc2)CC1	4.38% (inactive)
CCOC(=O)C1CCN(C(=O)COc2cc(C)c(Br)c(C)c2)CC1	-0.76% (inactive)
CNC(=O)c1ccc2nc(NC(C)=O)sc2c1	38% (active)
O=C(Cc1ccccc1)Nc1cccc(NC(=O)c2ccccc2)c1	-0.775% (inactive)
CCNC(=S)Nc1cccc(Cl)c1C	-2.36% (inactive)
C=CCOc1ccc(/C=C/C(=O)OCC(=O)NC2CCCCCC2)cc1	-2.39% (inactive)
COc1cc(S(=O)(=O)N2CCN=C2c2ccccc2)ccc1Cl	3.04% (inactive)
COCCNC(=O)NC(=O)COC(=O)C1(c2ccc(Cl)cc2)CC1	7.97% (inactive)
NS(=O)(=O)c1ccc(NC(=O)COC(=O)c2cc3ccccc3oc2=O)cc1	10.3% (active)
FC(F)(F)c1ccnc(Oc2ccc(C3=NCCS3)cc2)c1	42.3% (active)
Cn1nnnc1-c1cc(Cl)cc(Cl)c1	1.2% (inactive)
C=CCc1ccccc1OCC(O)CN1CCN(CCO)CC1 (stereo unspecified)	-1.25% (inactive)
CC(C)(C)C(=O)OCc1nc(-c2ccc(O)c(O)c2)cs1	5.11% (inactive)
CCOc1ccc(S(=O)(=O)NCCCn2ccnc2)cc1NC(C)=O	-3.29% (inactive)
CCOC(=O)C1CCN(c2ccc(C(=O)O)cc2[N+](=O)[O-])CC1	-2.89% (inactive)
COc1cccc(N(CC(=O)Nc2cccc(F)c2)S(C)(=O)=O)c1	-5.13% (inactive)
Cc1cccc(NC(=O)/C(=C\c2ccco2)NC(=O)c2ccccc2)c1	11.3% (inactive)
CN(C)CCCn1c(SCc2ccc(Cl)cc2)nnc1-c1ccncc1	-2.48% (inactive)
CC(C)=NN1C(=O)c2ccccc2NC1(C)C	37.9% (active)
O=C(Nc1cccc(Cl)c1)C1CCCN(c2cnccn2)C1 (stereo unspecified)	5.49% (inactive)
O=C1CCCc2nn(-c3ccccc3)nc21	31.9% (active)

SMILES	max response
CN1c2ccc([N+](=O)[O-])cc2C(C)(C)C12C=Cc1cc(C(=O)O)ccc1O2 (stereo unspecified)	-2.71% (inactive)
COc1ccccc1OCC(=O)Nc1c2c(nn1-c1ccc(F)cc1)CS(=O)(=O)C2	-3.21% (inactive)
CN(C(=O)CSc1nc(C2CC2)nc2ccccc12)c1nc(-c2ccccc2)cs1	4.58% (inactive)
O=C(O)CCCn1c(=O)c2cccn2c2ccc(F)cc21	-0.924% (inactive)
Cc1ccc(NC(=O)N2CCC(O)(c3cccnc3)CC2)cc1	-0.6% (inactive)
CCC(=O)Nc1ccc(C(=O)NNC(=O)c2ccc(Cl)cc2)cc1	-0.754% (inactive)
O=C(OCc1nnc(-c2ccccc2)o1)c1ccc2c(c1)C(=O)N(CCc1ccccc1)C2=O	-1.64% (inactive)
Cc1cc(-c2ccc(C)c(S(=O)(=O)Nc3ccc(S(N)(=O)=O)cc3)c2)on1	4.89% (inactive)
Cc1ccccc1OCC(=O)NNC(=O)c1cc(S(=O)(=O)N(C)C)ccc1N1CCCC1	-2.55% (inactive)
Cc1cc(C(=O)NNC(=S)Nc2ccccc2C)cs1	34.5% (active)
Cc1cc(C)n(CC(O)COc2ccc(C(C)(C)C)cc2)n1 (stereo unspecified)	10.5% (inactive)
CCOC(=O)N1CCN(Cc2nc3cc(NC(C)=O)ccc3n2C)CC1	-2.56% (inactive)
O=S(=O)(Nc1ccccn1)c1cccc(S(=O)(=O)c2ccc(Cl)cc2)c1	1.04% (inactive)
O=[N+]([O-])c1ccccc1/C=C/CN1CCC(O)CC1	0.466% (inactive)
Nc1ccccc1SC(C[N+](=O)[O-])c1ccccc1 (stereo unspecified)	58.7% (active)
Cc1ccccc1CN1CCC(C(=O)Nc2ccc(Oc3cccnc3)cc2)CC1	1.17% (inactive)
CCOc1ccccc1N1CCN(C(=S)Nc2ccc(S(N)(=O)=O)cc2)CC1	-1.52% (inactive)
c1ccc(Nc2nc(-c3ccncc3)cs2)nc1	36.4% (active)
Cn1c(-c2ccc(F)cc2)cnc1SCC(=O)NNC(=O)Cc1ccccc1	-0.376% (inactive)
O=C(CCC(=O)NNc1nc2ccccc2c2nc(-c3ccccc3)nn12)NCCCN1CCCC1=O	10.3% (inactive)
O=C(Nc1ccncc1)c1ccc([N+](=O)[O-])cc1Cl	-4.24% (inactive)

SMILES	max response
COc1cc(C(=O)NCc2nnc(SCC(=O)Nc3nc4ccc(C)cc4s3)o2)cc(OC)c1OC	4.75% (inactive)
Cn1nc(-c2ccccc2)c(CSc2cccc(Cl)c2)c1Cl	-2.67% (inactive)
CC(Oc1ccccc1)C(=O)Nc1c2c(nn1-c1ccccc1)CS(=O)C2 (stereo unspecified)	-2.14% (inactive)
Cc1cccc(NC(=S)NC(=O)c2ccc(Br)o2)c1	34.5% (active)
O=Cc1c(NCCCN2CCCC2=O)c2ccccc2[nH]c1=O	-2.01% (inactive)
O=C(Oc1cccc(C(=S)N2CCOCC2)c1)c1cccc(Cl)c1	-0.347% (inactive)
CN1/C(=c2/s/c(=C3/C(=O)N(c4ccccc4)NC3=Nc3ccccc3)n(C)c2=O)C(C)(C)c2ccccc21	-0.907% (inactive)
C=CCc1cccc2cc(C(=O)Nc3ccc(NC(C)=O)cc3)c(=O)oc12	7.03% (inactive)
CC(C)c1nc(CNC(=O)CC2C(=O)NCCN2Cc2cccc(F)c2F)cs1 (stereo unspecified)	-2.45% (inactive)
COC(=O)[C@@H]1CC(O)CN1C(=O)C12CC3CC(CC(C3)C1)C2 (stereo partly specified)	-8.25% (inactive)
COc1ccc(Nc2nc(-c3ccccc3)cs2)cc1	46.6% (active)
COC(=O)C(CC(C)C)NS(=O)(=O)c1cc(Br)ccc1Br (stereo unspecified)	-8.13% (inactive)
O=C(Cn1nnc(-c2ccccc2)n1)NCc1ccccc1	-2.67% (inactive)
C=CCN(Cc1nc(-c2cc(OC)c3c(c2)OCO3)oc1C)C1CCS(=O)(=O)C1 (stereo unspecified)	-2.18% (inactive)
C=CCn1c(-c2ccccc2OCC)n[nH]c1=S	5.03% (inactive)
Cc1cc2c(s1)c1cnn(Cc3c(F)cccc3Cl)c(=O)c1n2C	4.69% (inactive)
S=C(NCCC1=CCCCC1)Nc1ccccc1	39.2% (active)
COc1ccc(C2CC(=O)NC(=O)C2)cc1	5.71% (inactive)
O=C(CN1CCN(S(=O)(=O)c2ccc(Cl)s2)CC1)NCc1ccc(Cl)cc1	30.7% (active)

— PubChem BioAssay AID2314 (National Center for Advancing Translational Sciences (NCATS), 2010)
